Compound activity from PubChem BioAssay.
In the library only some 2.9% were active in any assay of this set; here they are far more common.
APOBEC3G inh: inhibitors of human APOBEC3G DNA deaminase; hit rate 0.28% among 330,000; recombinant A3G, ssDNA deamination FAM/TAMRA fluorescence; inhibition, % at 20 µM;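 active = inhibition of at least 40% at 20 µM, with no more than 30% in the related APOBEC3A deaminase screen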
Target sequence (Q9HC16 whole entry, looked up): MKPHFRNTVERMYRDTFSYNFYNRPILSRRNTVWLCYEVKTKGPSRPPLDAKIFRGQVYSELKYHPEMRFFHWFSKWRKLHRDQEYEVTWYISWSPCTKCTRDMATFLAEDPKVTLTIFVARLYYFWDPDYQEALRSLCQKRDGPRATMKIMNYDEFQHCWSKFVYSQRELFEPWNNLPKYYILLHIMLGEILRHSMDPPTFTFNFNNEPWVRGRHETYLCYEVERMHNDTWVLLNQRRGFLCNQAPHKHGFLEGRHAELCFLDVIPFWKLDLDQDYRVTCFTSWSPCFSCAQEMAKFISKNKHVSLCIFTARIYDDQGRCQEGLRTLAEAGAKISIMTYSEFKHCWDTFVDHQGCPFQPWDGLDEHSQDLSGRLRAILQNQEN
Cardio protect: modulators protecting cardiomyocytes from myocardial damage; hit rate 0.63% among 360,000; H9c2 cardiomyocytes, H2O2 injury protection, ATPLite, 2 h; protection from H2O2 cell death, % at 20 µM; AID 588492;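 active = compounds giving at least 50% protection of heart cells from peroxide-induced death in the single-dose screen, raw or plate-pattern-corrected value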
TAG inh: reduces triacylglycerol accumulation in H9c2 cells. hit rate 0.66% among 230,000. Nile Red lipid (TAG) fluorescence; cells loaded with 200 µM oleic acid. inhibition, % at 12.5 µM;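 active = pattern-corrected inhibition of lipid staining of at least 50% with the nuclear-stain viability signal not falling by more than 50%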
A3A deaminase: human APOBEC3A DNA deaminase inhibition. AID 493011. recombinant A3A, FAM/TAMRA ssDNA deamination fluorescence. inhibition, % at 20 µM. P31941. hit rate 0.41% among 330,000;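 active = at least 40% inhibition at 20 µM here, with at most 30% in a related deaminase screen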
Target sequence (P31941 whole entry, looked up): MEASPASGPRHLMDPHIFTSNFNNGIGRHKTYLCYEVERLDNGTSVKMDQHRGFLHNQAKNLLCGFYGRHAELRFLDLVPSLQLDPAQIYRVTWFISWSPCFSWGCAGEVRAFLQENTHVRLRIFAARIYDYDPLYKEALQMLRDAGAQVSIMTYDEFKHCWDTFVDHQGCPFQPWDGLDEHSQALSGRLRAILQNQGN
NadD block: blocks S. aureus nicotinate mononucleotide adenylyltransferase. hit rate 0.78% among 360,000. inhibition, % at 20 µM. purified NadD enzyme, colorimetric absorbance read-out; in the data active = inhibition above about 26%
PfG6PD inh: PfG6PD (Plasmodium falciparum) enzyme inhibition | PfGluPho enzyme, NADPH resazurin-diaphorase fluorescence | hit rate 0.78% among 350,000 | inhibition, % at 20 µM;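 active = inhibition reaching at least a set limit at 20 µM in the primary screen, cut at about 59% in these data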
PfG6PD confirm: PfG6PD inhibition, single-dose confirmed. shares compounds with PfG6PD inh. recombinant PfGluPho, NADPH-diaphorase-resazurin fluorescence. inhibition, % at 20 µM. hit rate 34% among 2,400. AID 504753;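 active = inhibition of at least 50% at 20 µM in any single replicate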
Diaph ctr 10uM: counter-screen for P. falciparum G6PD inhibitors: diaphorase inhibitors, oxidizers; shares compounds with PfG6PD inh; diaphorase-coupled resazurin reduction, fluorescence, NADPH 10 uM; inhibition, % at 20 µM; hit rate 39% among 820; AID 504862;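 active = average inhibition reaching 50% or more with the compound at 20 µM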;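 note: resorufin red fluorescence formed as diaphorase reduces resazurin using NADPH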
Diaph ctr 30uM: counter-screen for P. falciparum G6PD inhibitors: diaphorase inhibitors, oxidizers. shares compounds with PfG6PD inh. Diaphorase/resazurin coupled assay, resorufin fluorescence, 30 uM NADPH. inhibition, % at 20 µM. hit rate 29% among 820;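 active = inhibition averaging 50% or more, tested at 20 µM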
Each line names hits and unclear results; the compound was inactive in the other large screens (follow-up assays come after a bar, where shown).

O=C(CNC(=O)c1cccs1)NCC(=O)OCC(=O)c1ccc([N+](=O)[O-])cc1	PfG6PD inh 67 (no result: TAG inh) | PfG6PD confirm 63 | Diaph ctr 10uM inactive | Diaph ctr 30uM inactive
Cc1cc(NC(=O)CCC(=O)N(CC(=O)NC2CCCC2)c2ccc(F)c(Cl)c2)no1	none (no result: TAG inh)
CS(=O)(=O)N1CCC(Oc2cccc(C(=O)NCCCOc3cccnc3)c2)CC1	none
CCCc1cc(=O)[nH]c(SCC(=O)NC2CCCc3ccccc32)n1 (stereo unspecified)	PfG6PD inh 64.2 | PfG6PD confirm inactive
COc1ccc(Nc2ccc3c(c2)=NC2(CCCCC2)[N+]=3[O-])cc1	PfG6PD inh 78 | PfG6PD confirm inactive
O=C(CCC(=O)OCC(=O)c1ccc([N+](=O)[O-])cc1)Nc1ccccc1Cl	PfG6PD inh 68 | PfG6PD confirm 54 | Diaph ctr 10uM inactive | Diaph ctr 30uM inactive
Cc1cc(C)c(SSc2nnnn2-c2ccccc2)c(C)c1	PfG6PD inh 113 (no result: APOBEC3G inh, A3A deaminase) | PfG6PD confirm inactive
O=C(Cc1n[nH]c(=O)c2ccccc12)OCC(=O)c1ccccc1Cl	none
CCc1cccc(N(C(=O)c2csnn2)C(C(=O)NC(C)(C)C)c2ccccn2)c1 (stereo unspecified)	none (no result: TAG inh)
Cc1ccc2nc(-c3ccccc3)cn2c1	PfG6PD inh 79.0 | PfG6PD confirm inactive
COc1cccc(C(=O)Nc2nnc(S(=O)(=O)N(C)Cc3ccccc3)s2)c1	PfG6PD inh 88.3 (no result: TAG inh) | PfG6PD confirm 77.3 | Diaph ctr 10uM 61.9 | Diaph ctr 30uM inactive
O=C(Nc1ccccc1)N(O)c1ccc(Cl)cc1	PfG6PD inh 86.7 (no result: TAG inh) | PfG6PD confirm inactive
COc1ccc(CCNC(=O)C(C)Sc2ccccc2)cc1OC (stereo unspecified)	none
O=C(CNC(=O)c1cccs1)OCC(=O)c1ccccc1	none (no result: TAG inh)
CC1(Cc2ccccc2OC(F)(F)F)C(=O)Nc2c(Cl)ccc(Cl)c21 (stereo unspecified)	none (no result: APOBEC3G inh, A3A deaminase, PfG6PD inh)
Cc1nc(NC(=O)c2ccc(Cl)cc2)sc1Cc1ccc2c(c1)OCO2	PfG6PD inh 59.6 (no result: TAG inh) | PfG6PD confirm inactive
CSc1nsc(/C=C/Nc2ccc(Cl)cc2)c1C#N	none
COC(=O)c1c(NC(=O)CCC(=O)O)sc(Cc2ccccc2)c1C	none
O=C(N/N=C/c1cccc([N+](=O)[O-])c1)c1ccccc1-n1cccc1	PfG6PD inh 63 | PfG6PD confirm inactive
CN(C)c1ccc(C=Nc2ccc(N(C)C)cc2)cc1	PfG6PD inh 65.5 | PfG6PD confirm inactive
C=CCn1c(=O)c2ccccc2n2c(SCc3nnc(-c4ccccc4Br)o3)nnc12	none (no result: TAG inh)
CCN(CC)C(=S)SCC(=O)c1ccccc1	none
CC1=NOC(=O)/C1=C\c1ccc(-c2ccc(Cl)cc2Cl)o1	PfG6PD inh 69.9 | PfG6PD confirm inactive
C=CCOc1ccc(Br)cc1/C=C1/SC(=Nc2ccc(C(=O)O)cc2)NC1=O	none (no result: APOBEC3G inh, A3A deaminase)
O=C(Nc1nc2ccccc2n1CCN1CCOCC1)c1ccc(Cl)cc1	PfG6PD inh 68 | PfG6PD confirm inactive
O=C(CSc1nnc(-c2ccncc2)o1)Nc1cc(Cl)ccc1C(=O)O	PfG6PD inh 59.6 | PfG6PD confirm inactive
COC(=O)c1nnn(-c2cc(Cl)cc(Cl)c2)c1C(=O)OC	none
COc1ccc(Nc2cc(C)c3ccc(O)cc3n2)cc1	PfG6PD inh 72 | PfG6PD confirm inactive
CCN(CC)c1ccc(NC(=O)COc2ccccc2C#N)cc1S(=O)(=O)Nc1ccccc1OC	PfG6PD inh 68.5 | PfG6PD confirm inactive
NC(=S)N/N=C/c1ccc(-n2nncc2-c2ccc(Cl)cc2)cc1	PfG6PD inh 72.7 (no result: TAG inh) | PfG6PD confirm inactive
CCN1CCN(C(=S)c2ccc(O)cc2)CC1	PfG6PD inh 70 | PfG6PD confirm 53 | Diaph ctr 10uM inactive | Diaph ctr 30uM inactive
COc1ccc(CSC2=CS(=O)(=O)c3ccccc3N2)cc1	none
O=[N+]([O-])c1ccc(N2CCN(c3ccccc3Cl)CC2)cn1	none (no result: TAG inh)
COc1cccc(-c2nc(-c3ccc(NC(=O)c4cccnc4)cc3)no2)c1	none
Cc1ccc(NC(=O)CN2C(=O)N/C(=C/c3cc(C)n(-c4ccc(C(=O)O)cc4)c3C)C2=O)cc1	none (no result: APOBEC3G inh, TAG inh, A3A deaminase)
COc1cc(NC(C)CCc2ccccc2)cc(OC)c1OC (stereo unspecified)	PfG6PD inh 77 | PfG6PD confirm 79 | Diaph ctr 10uM inactive | Diaph ctr 30uM inactive
Cc1ccc(-c2c(C(=O)N/N=C/c3cccc(Cl)c3)nnn2-c2nonc2N)cc1	PfG6PD inh 144.8 (no result: TAG inh) | PfG6PD confirm 110.3 | Diaph ctr 10uM 99.3 | Diaph ctr 30uM 83.6
Cc1ccccc1OCC(=O)Nc1c2c(nn1C(C)(C)C)CS(=O)(=O)C2	none
CC1(CCc2ccccc2)NC(=S)N(c2ccccc2)N1 (stereo unspecified)	none (no result: APOBEC3G inh, TAG inh, A3A deaminase)
CN(C)c1ncc(C2=C(Cl)C(=O)C(N3CCCC3)=C(Cl)C2=O)s1	PfG6PD inh 91 (no result: TAG inh) | PfG6PD confirm 98 | Diaph ctr 10uM inactive | Diaph ctr 30uM inactive
Cc1ccc(Nc2nnc(SCC(=O)c3c(N)n(C4CC4)c(=O)[nH]c3=O)s2)cc1C	PfG6PD inh 63.9 | PfG6PD confirm inactive
O=C(Nc1nnc(S(=O)(=O)N2CCCCCC2)s1)c1ccc(Br)cc1	PfG6PD inh 72.5 | PfG6PD confirm inactive
COc1cc(C(CCN2CCOCC2)c2c(OC)cc(OC)c3c(C)cc(=O)oc23)cc(OC)c1OC (stereo unspecified)	none
O=C(Nc1ccccc1F)c1coc(=O)c(Br)c1	none
Cc1ccc(SC2=C(N(C)C)C(=O)c3ccccc3C2=O)cc1	PfG6PD inh 65 (no result: APOBEC3G inh, A3A deaminase) | PfG6PD confirm inactive
Cc1ccc(/C=C/C(=O)Nc2sc(C)c(C)c2C(=O)OC(C)C)o1	PfG6PD inh 60 (no result: TAG inh) | PfG6PD confirm inactive
Oc1ccc(C=NNC(=S)Nc2ccccc2)nc1	none (no result: APOBEC3G inh, A3A deaminase)
CCCC(=O)Nc1sc(Cc2ccccc2)c(C)c1C(N)=O	PfG6PD inh 59 | PfG6PD confirm inactive
CN(C)CC1CCC/C(=C/c2ccc(Cl)cc2)C1=O (stereo unspecified)	PfG6PD inh 60.4 (no result: APOBEC3G inh, A3A deaminase) | PfG6PD confirm inactive
COc1ccc(CN(C)S(=O)(=O)c2nnc(NC(=O)c3cccc(OC)c3)s2)cc1	PfG6PD inh 95.6 (no result: TAG inh) | PfG6PD confirm 62.4 | Diaph ctr 10uM 55.9 | Diaph ctr 30uM 60.2
CCOC(=O)C1CCN(C(=O)COC(=O)CN(C)S(=O)(=O)c2ccc(NC(C)=O)cc2)CC1	none
Nc1ccc(N2CCCCC2)c(S(=O)(=O)Nc2ccccc2Cl)c1	none
